Measurements: PubChem BioAssay AID1159580 (chemical genetic matrix, 2015)
Where “and” joins values, the source holds several entries; their conditions need not be identical. Equal entries are not always repeated. Hit rate of the full screen: of about 5,500 compounds, about 2,000 (36%) were called active. Not shown: some 18% with an inconclusive outcome. Rule as the data show it: active = normalized growth mostly below about 0.91 (no sharp cut-off); inconclusive = no clear call, values can overlap the other calls; inactive = mostly above about 0.92. This is one part of the list.

Experiment: chemical genetic growth profiling, strain panel (AID 1159580);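 also: tested at 20 µM; growth read once vehicle control cultures reached saturation at 30 °C; 1 = growth at the plate median or of vehicle wells; lower values mean less growth of the strain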
Settings: S. cerevisiae deletion strains, growth OD

Measured: normalized growth

CC1[C@H](C)OC(=O)CC(O)CC(O)CC(O)CCC(O)C(O)C[C@]2(O)CC(O)C(C(=O)O)C(CC(OC3O[C@H](C)[C@@H](O)[C@H](N)[C@@H]3O)/C=C/C=C/C=C/C=C/CC/C=C/C=C/[C@H](C)[C@H]1O)O2 (stereo partly specified)
inactive: locus YBL061C, strain skt5, active compounds read low 0.931 | locus YBR023C, strain chs3, active compounds read low 0.918 | locus YBR279W, strain paf1, active compounds read low 0.982 | locus YCL016C, strain dcc1, active compounds read low 0.971 | locus YDL005C, strain med2, active compounds read low 0.953 | locus YDL040C, strain nat1, active compounds read low 0.995 | locus YDR137W, strain rgp1, active compounds read low 0.914 | locus YDR159W, strain sac3, active compounds read low 1.04 | locus YDR392W, strain spt3, active compounds read low 1.11 | locus YER016W, strain bim1, active compounds read low 0.961 | locus YER111C, strain swi4, active compounds read low 0.959 | locus YGL167C, strain pmr1, active compounds read low 0.996 | locus YIL073C, strain SPO22, active compounds read low 0.987 | locus YJL095W, strain BCK1 (second series), active compounds read low 0.994 | locus YJL154C, strain vps35, active compounds read low 0.985
active: locus YAL013W, strain DEP1, active compounds read low 0.0554 | locus YAL021C, strain ccr4, active compounds read low 0.186 | locus YAL026C, strain drs2, active compounds read low 0.0661 | locus YAL030W, strain snc1, active compounds read low 0.824 | locus YBR009C, strain hhf1, active compounds read low 0.557 | locus YBR021W, strain FUR4, active compounds read low 0.369 | locus YBR171W, strain sec66, active compounds read low 0.0858 | locus YBR229C, strain ROT2, active compounds read low 0.206 | locus YCL011C, strain gbp2, active compounds read low 0.223 | locus YCL029C, strain bik1, active compounds read low 0.425 | locus YCL069W, strain vba3, active compounds read low 0.849 | locus YCR088W, strain abp1, active compounds read low 0.0729 | locus YDL035C, strain GPR1, active compounds read low 0.0678 | locus YDL074C, strain BRE1, active compounds read low 0.144 | locus YDL101C, strain DUN1, active compounds read low 0.188 | locus YDL134C, strain PPH21, active compounds read low 0.592 | locus YDL185W, strain tfp1, active compounds read low 0.0687 | locus YDL192W, strain arf1, active compounds read low 0.133 | locus YDR001C, strain nth1, active compounds read low 0.815 | locus YDR069C, strain doa4, active compounds read low 0.858 | locus YDR101C, strain arx1, active compounds read low 0.119 | locus YDR150W, strain NUM1, active compounds read low 0.0676 | locus YDR162C, strain NBP2, active compounds read low 0.0472 | locus YDR195W, strain ref2 0.466 | locus YDR297W, strain sur2, active compounds read low 0.828 | locus YDR318W, strain mcm21, active compounds read low 0.194 | locus YDR334W, strain swr1, active compounds read low 0.415 | locus YDR335W, strain msn5, active compounds read low 0.904 | locus YDR388W, active compounds read low 0.0675 | locus YDR502C, strain sam2, active compounds read low 0.0781 | locus YEL003W, strain gim4, active compounds read low 0.154 | locus YEL037C, strain rad23, active compounds read low 0.723 | locus YEL061C, strain CIN8 (second series), active compounds read low 0.815 | locus YEL061C, strain CIN8, active compounds read low 0.0554 | locus YER015W, strain faa2, active compounds read low 0.822 | locus YER110C, active compounds read low 0.188 | locus YER155C, strain BEM2 (second series), active compounds read low 0.633 | locus YER155C, strain BEM2, active compounds read low 0.122 | locus YER167W, strain BCK2, active compounds read low 0.0855 | locus YFR010W, strain ubp6, active compounds read low 0.137 | locus YGL078C, strain dbp3, active compounds read low 0.0582 | locus YGL086W, strain mad1, active compounds read low 0.124 | locus YGL173C, strain kem1, active compounds read low 0.799 | locus YGL227W, strain vid30, active compounds read low 0.061 | locus YGL240W, strain doc1, active compounds read low 0.537 | locus YGL248W, strain PDE1, active compounds read low 0.646 | locus YGL253W, strain hxk2, active compounds read low 0.44 | locus YGR078C, strain PAC10, active compounds read low 0.0638 | locus YGR135W, strain pre9, active compounds read low 0.0907 | locus YGR229C, strain SMI1, active compounds read low 0.0609 | locus YGR252W, strain gcn5, active compounds read low 0.385 | locus YHR013C, strain ard1, active compounds read low 1.35 [resistant] | locus YHR027C, strain rpn1, active compounds read low 0.77 | locus YHR030C, strain SLT2, active compounds read low 0.179 and 0.0985 | locus YHR079C, strain IRE1 (second series), active compounds read low 0.312 | locus YHR079C, strain IRE1, active compounds read low 0.102 | locus YHR094C, strain hxt1, active compounds read low 0.302 | locus YHR129C, strain ARP1, active compounds read low 0.129 | locus YHR142W, strain chs7, active compounds read low 0.658 | locus YHR200W, strain rpn10, active compounds read low 0.0755 | locus YIL066C, strain RNR3, active compounds read low 0.51 | locus YIL125W, strain kgd1, active compounds read low 0.0583 | locus YIR030C, strain dcg1, active compounds read low 0.182 | locus YJL092W, strain hpr5, active compounds read low 0.402 | locus YJL095W, strain BCK1, active compounds read low 0.567 and 0.099 | locus YJL115W, strain asf1, active compounds read low 0.887 | locus YJL129C, strain trk1, active compounds read low 1.2 [resistant] | locus YJL134W, strain LCB3, active compounds read low 0.372 | locus YJL164C, strain tpk1, active compounds read low 0.775 | locus YJL166W, strain qcr8, active compounds read low 0.789 | locus YJL168C, strain set2, active compounds read low 0.199 | locus YJL187C, strain SWE1 (second series), active compounds read low 0.168 | locus YJL187C, strain SWE1, active compounds read low 0.846 | locus YJR043C, strain POL32, active compounds read low 0.0611 | locus YJR066W, strain TOR1, active compounds read low 0.0213 | locus YJR075W, strain HOC1, active compounds read low 0.0672
